Laboratory results from PubChem BioAssay AID504333 (National Center for Advancing Translational Sciences (NCATS), 2011).
Among all 360,000 compounds or so, about 16,000 (4.4%) were called active. Inconclusive results (about 9%) are left out. The sample holds actives, similar compounds and a random draw of the others, so the mix is not that of the screen. Calls come from the whole dose curve; as a rule, active = well fitted inhibition curve with a large enough effect; inconclusive = small, poorly fitted or top-dose-only effect; inactive = no such curve, though single readings can be large or run the other way.

target: Bromodomain adjacent to zinc finger domain protein 2B (Homo sapiens) (UniProt Q9UIF8); assay: qHTS Assay for Inhibitors of BAZ2B; conditions: AlphaScreen BAZ2B-H3K14Ac peptide displacement; series mostly up to 114 µM; activity change, negative = inhibition: at the top concentration; note: nearly all actives have a fitted effect of over 60% in size
Sequence (Q9UIF8 whole entry, looked up, the tested form may be a part): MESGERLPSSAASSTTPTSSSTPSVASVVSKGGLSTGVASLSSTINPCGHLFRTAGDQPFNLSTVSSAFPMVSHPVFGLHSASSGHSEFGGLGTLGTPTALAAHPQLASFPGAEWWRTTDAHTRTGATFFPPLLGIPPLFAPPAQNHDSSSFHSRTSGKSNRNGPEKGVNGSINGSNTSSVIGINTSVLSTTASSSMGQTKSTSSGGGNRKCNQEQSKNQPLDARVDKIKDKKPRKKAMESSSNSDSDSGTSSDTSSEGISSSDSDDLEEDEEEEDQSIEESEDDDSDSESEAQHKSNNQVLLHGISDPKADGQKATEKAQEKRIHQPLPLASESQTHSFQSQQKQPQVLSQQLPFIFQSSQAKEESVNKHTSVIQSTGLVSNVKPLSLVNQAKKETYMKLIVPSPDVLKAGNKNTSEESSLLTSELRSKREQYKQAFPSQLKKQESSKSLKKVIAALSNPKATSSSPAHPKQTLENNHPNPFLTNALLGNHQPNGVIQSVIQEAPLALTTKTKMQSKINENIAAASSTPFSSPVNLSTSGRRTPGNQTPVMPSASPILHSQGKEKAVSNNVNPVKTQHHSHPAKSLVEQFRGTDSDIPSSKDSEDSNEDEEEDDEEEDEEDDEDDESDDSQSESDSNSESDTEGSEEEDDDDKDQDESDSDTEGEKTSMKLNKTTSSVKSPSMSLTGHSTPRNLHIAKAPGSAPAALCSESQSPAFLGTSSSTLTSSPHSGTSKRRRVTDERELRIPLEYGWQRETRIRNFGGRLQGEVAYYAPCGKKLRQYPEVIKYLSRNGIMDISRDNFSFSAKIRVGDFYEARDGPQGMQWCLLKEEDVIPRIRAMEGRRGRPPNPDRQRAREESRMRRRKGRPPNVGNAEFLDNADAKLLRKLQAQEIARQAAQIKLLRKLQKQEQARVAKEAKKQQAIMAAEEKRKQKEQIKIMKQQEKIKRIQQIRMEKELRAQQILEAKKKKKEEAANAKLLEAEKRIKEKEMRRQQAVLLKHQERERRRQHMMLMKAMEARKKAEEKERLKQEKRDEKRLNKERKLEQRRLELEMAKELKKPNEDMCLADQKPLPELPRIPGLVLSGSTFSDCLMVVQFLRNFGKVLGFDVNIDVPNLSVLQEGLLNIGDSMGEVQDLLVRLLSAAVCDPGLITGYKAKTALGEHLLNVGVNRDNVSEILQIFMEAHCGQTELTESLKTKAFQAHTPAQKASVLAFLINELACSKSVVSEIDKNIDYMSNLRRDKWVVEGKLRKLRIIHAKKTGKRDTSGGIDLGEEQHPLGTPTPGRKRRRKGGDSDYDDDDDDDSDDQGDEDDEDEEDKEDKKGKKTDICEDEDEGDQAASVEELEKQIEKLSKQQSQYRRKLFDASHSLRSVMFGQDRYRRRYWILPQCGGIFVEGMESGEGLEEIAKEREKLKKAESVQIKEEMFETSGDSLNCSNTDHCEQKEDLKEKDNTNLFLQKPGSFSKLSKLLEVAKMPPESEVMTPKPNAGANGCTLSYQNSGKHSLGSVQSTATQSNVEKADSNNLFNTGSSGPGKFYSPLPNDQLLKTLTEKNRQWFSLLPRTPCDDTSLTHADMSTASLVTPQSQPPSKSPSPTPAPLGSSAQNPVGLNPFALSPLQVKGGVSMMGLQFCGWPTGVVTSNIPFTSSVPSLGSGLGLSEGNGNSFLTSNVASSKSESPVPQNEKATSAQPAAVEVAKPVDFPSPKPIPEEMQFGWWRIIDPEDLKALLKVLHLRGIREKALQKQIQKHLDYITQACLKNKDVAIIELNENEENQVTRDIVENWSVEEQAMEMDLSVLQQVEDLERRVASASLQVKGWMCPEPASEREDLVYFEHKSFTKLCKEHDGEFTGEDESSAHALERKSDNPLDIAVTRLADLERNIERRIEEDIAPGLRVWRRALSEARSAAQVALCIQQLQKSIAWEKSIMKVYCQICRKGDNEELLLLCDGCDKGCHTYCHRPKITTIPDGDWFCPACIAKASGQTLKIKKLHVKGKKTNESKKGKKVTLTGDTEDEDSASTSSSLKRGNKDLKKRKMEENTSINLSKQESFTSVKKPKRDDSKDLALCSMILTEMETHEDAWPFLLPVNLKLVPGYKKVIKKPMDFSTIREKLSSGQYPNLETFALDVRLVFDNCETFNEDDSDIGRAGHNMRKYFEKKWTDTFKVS
Excerpt: BAZ2B (bromodomain adjacent to zinc finger domain, 2B) belongs to a family of ubiquitously expressed bromodomain containing proteins, which biological function has not yet been elucidated. […] The interaction of BAZ2B with ISWI mediated by the BAZ1 motif has recently been described. […] The protocol is based on the AlphaScreen (PerkinElmer) displacement assay developed by NCGC [5], but uses the peptide ligand Biot-H3K14Ac, a high affinity binding partner for BAZ2B, in an AlphaScreen format. Although AlphaScreen has significant advantages with its utility in a variety of epigenetic target assays, the primary screening data provided in this deposition should be used with caution due to the prevalence of screening artifacts. The top compound concentration tested was 110uM in this assay, which increases number of actives and potential artifacts. An AlphaScreen counterscreen is highly recommended to be run against any putative actives to eliminate non-specific artifacts. Alternatively, one can use other AlphaScreen assays in PubChem to filter out promiscuous hits. Eberharter, A. et al. ACF1 improves the effectiveness of nucleosome mobilization by ISWI through PHD-histone contacts. The EMBO journal 23, 4029-4039. 2004. PMID: 15457208 [2] Jones, M.H. et al. A novel family of bromodomain genes. Genomics 63, 40-45. 2000. PMID: 10662543 [3] Yasgar, et al. Compound Management for Quantitative High-Throughput Screening. JALA. 2008 Apr;13(2):79-89. PMID: 18496600 [4] Inglese, et al. Quantitative high-throughput screening: a titration-based approach that efficiently identifies biological activities in large chemical libraries. Proc Natl Acad Sci. 1;103(31):11473-8. 2006. PMID: 16864780 [5] Quinn et al. A chemiluminescence-based method for identification of histone lysine methyltransferase inhibitors. Mol Biosyst 6(5): 782-8. 2010. PMID: 20567762 [6] Baell,Holloway. New substructure filters for removal of pan assay interference compounds (PAINS) from screening libraries and for their exclusion in bioassays. J Med Chem. 53(7):2719-40. 2010. PMID: 20131845 NIH Molecular Libraries Probe Production Network [MLPCN] NIH Chemical Genomics Center [NCGC] Structural Genomics Consortium (SGC) NIH Grant: 5U54 MH084681-02
To each well of a 1,536w plate, 2ul of BAZ2B protein (final 50nM) and 1ul biotinylated histone peptide acetylated at Lys14 [b-H3(5-23)K14Ac] (final 50nM) were added in 1x PBS buffer, pH 7.4, containing 0.01% Tween-20, using a nanoliter dispenser. Formation of a protein-peptide complex proceeded at room temperature for 30 min. A Kalypsys pin-tool was employed to transfer 23 nL of library compound solution in DMSO to each well. Following a 30 min incubation of the protein-peptide complex with compounds at room temperature, a mixture of 40 ug/mL each streptavidin-coated donor and nickel chelate acceptor AlphaScreen beads (final 10 ug/mL) were added in a 1ul dispense for a final volume of 4ul. A brief centrifugation followed (1000rpm, 1 min) and were then incubated protected from the light for 20 min at room temperature. Plates were read on an EnVision multilabel plate reader using the 1,536 plate HTS AlphaScreen aperture (excitation time 80 ms, measurement time 240 ms).
% is set by controls: 0 for no effect and ±100 for the full control effect; potency is the fitted concentration of half-maximal effect.

Potency, active:
Cc1ccc2c(Cl)c(C(=O)Nc3nn[nH]n3)sc2c1 50.1 µM
Cc1[nH]c2c(C(=O)N3CCCC(CCC(=O)NCc4ccccc4F)C3)cccc2c1C (stereo not drawn) 70.8 µM
CN(C)c1ccc(N/C=C/C(=O)C(F)(F)F)cc1 28.2 µM
Cc1cccc(NC(=S)NCc2ccc3[nH]c4c(c3c2)CCCC4)c1 39.8 µM
Nc1ccccc1SC(C[N+](=O)[O-])c1ccccc1 (stereo not drawn) 44.7 µM
CC(=O)N1CCN(CC(=O)Nc2ccc(C)c(F)c2)CC1 44.7 µM
C=CCn1c2ccccc2c2nnc(SCc3[nH]c(=O)[nH]c3C(=O)CCCCC(=O)OCC)nc21 79.4 µM
Cc1ccn2cc(-c3nonc3C)cc2c1 56.2 µM
O=C1CCCC(O)=C1N=Nc1ccc(S(=O)(=O)N2CCOCC2)cc1 79.4 µM
COc1ccccc1C1=Nc2cccc3cccc(c23)N1 39.8 µM
CCOC(=O)c1sc(=S)n(-c2cccc(OC)c2)c1N 50.1 µM
C/C(=N\NC(=S)Nc1ccc(C)cc1)c1cc2ccccc2o1 56.2 µM
CCOc1ccc(-n2c(O)c(/C=N/Nc3nnc(C)c(=O)[nH]3)c3ccccc3c2=O)cc1 12.6 µM
CN(C)CCCN(C(=O)c1ccc(S(=O)(=O)N2CCCCCC2)cc1)c1nc2ccc(Br)cc2s1 28.2 µM
CCOc1ccc(C2c3[nH]c4ccccc4c3CCN2Cc2cccn2-c2ncccn2)cc1 (stereo not drawn) 28.2 µM
CCN1CCC2(CC1)N=C(c1ccc(F)cc1)C(=S)N2C(=O)c1ccc(C)cc1 44.7 µM
Cc1ccccc1Nc1nc(N)nc(CN2CCN(c3ccccn3)CC2)n1 50.1 µM
CCN1/C(=C/C(=S)Nc2ccccc2)Sc2ccccc21 22.4 µM
CC(C)(C)OC(=O)NCCCCCNC(=O)c1[nH]cnc1C(=O)Nc1nccs1 31.6 µM
O=C(NC(=S)Nc1ccccc1C(=O)O)c1ccc(-c2ccc(Br)cc2)o1 44.7 µM

Activity change, negative = inhibition, inactive:
CC(=O)Nc1cccc(Oc2cc(C#N)c(C#N)cc2N2CCOCC2)c1 6.72%
CCOC(=O)c1csc(NC(=O)Nc2cccc(OC)c2)n1 -4.77%
Cc1cccc(OCCSc2nc3ccc(NC(=O)COc4ccccc4C)cc3s2)c1 -0.749%
CCOc1cccc(C(=O)Nc2nnc(S(=O)(=O)N(C)c3ccc(C)cc3)s2)c1 -2.91%
COc1cccc(NC(=S)NCc2ccccn2)c1 -30.1%
Cc1nn(-c2nc(-c3ccccc3)cc(C(F)(F)F)n2)c(C)c1Cl 47%
Cc1oc(-c2ccccc2)nc1Cn1c(SCc2cccc(C(F)(F)F)c2)nc2cccnc21 -3.84%
COc1cc(/C=C/C2=CC(C)(C)NC(=S)N2)cc(OC)c1OC -25.7%
Cc1ccc(N/C=C/C(=O)c2ccccc2)cc1C -4.96%
CCOC(=O)c1c(C)[nH]c(C)c1S(=O)(=O)N1CCC(C(=O)Nc2ccc(C)c(Cl)c2)CC1 2.17%
O=C(NCc1ccc2c(c1)CCN2C(=O)c1ccccc1)Nc1cc(F)ccc1F -2.67%
CCN(CC)c1ccc(NC(=O)CN2C(=O)NC3(CCc4ccccc43)C2=O)cc1 (stereo not drawn) 7.07%
OCCNCc1cccc(OCc2ccccc2Cl)c1 -19%
CCOC(=O)c1ccc(CSc2nnc3cc(C)c4ccccc4n23)cc1 -15.6%
COc1cc(C(CC(=O)NCCC(C)C)N2Cc3ccccc3C2=O)cc(OC)c1OC (stereo not drawn) -16.8%
CSc1ccccc1-c1nnc(NC(=O)c2ccc3c(c2)OCCO3)o1 -2.66%
O=S(=O)(NCC(c1ccco1)N1CCOCC1)c1cc(F)ccc1F (stereo not drawn) -3.02%
Cc1ccc(-n2c(C)cc(/C=N\NC(=O)CC(=O)NC(C)C)c2C)cc1 -37.5%
CCOc1ccc2nc(N3CCCC(C(=O)Nc4cc(C)ccc4C)C3)sc2c1 (stereo not drawn) -6.74%
CCOC(=O)c1cc2cc3ccccc3cc2oc1=O -24.2%
c1ccc2sc(NN=C3CCCC3)nc2c1 1.97%
CCOCCCNC(=O)c1c(NC(=O)Cc2coc3ccc(C)cc23)sc2c1CCC2 -24%
CC(=O)N1CCCc2cc(S(=O)(=O)N3CCC(C(=O)NCc4ccc(C)cc4)CC3)ccc21 2.46%
CCC(=O)N1CCc2cc(Br)cc(S(=O)(=O)CCC(=O)N3CCN(c4ccc(F)cc4)CC3)c21 3.17%
Cc1ccc(CNC(=O)CSc2c3c(nc4cc(Cl)ccc24)CCCC3)cc1 -0.494%
COc1ccc(NC(=O)CSc2nc(C)cs2)cc1 2.05%
Cc1ccc2sc(N(Cc3cccnc3)C(=O)C3COc4ccccc4O3)nc2c1C (stereo not drawn) -2.8%
CC(C)c1ccc(NC(=O)CN(C)S(=O)(=O)c2ccc3c(c2)c(=O)n(C)c(=O)n3C)cc1 -2.58%
CCOC(=O)c1ccc2c(c1)N(Cc1cccc(OC)c1)C(=O)c1ccccc1S2(=O)=O 4.73%
O=c1[nH]c2cc(Br)ccc2n2cccc12 -1.35%
COc1ccc2cc(CNc3ccc(OC)c(OC)c3)c(=O)n(CC(=O)Nc3ccccc3F)c2c1 0.402%
COc1ccc(C(=O)Nc2cccc(C(=O)OCc3cc(=O)n4c5c(sc4n3)CCCC5)c2)cc1 -3.18%
COc1ccc(-n2c(SC)nc3sc4c(c3c2=O)CCN(C(C)=O)C4)cc1 4.86%
O=C(NCCN1C(=O)C2C3C=CC(C3)C2C1=O)Nc1ccccn1 (stereo not drawn) 9.03%
Cc1n[nH]c(=O)n1-c1ccc(Oc2ccccc2)cc1 -3.69%
Cc1cc(C)cc(-n2ccnc2SCC(=O)Nc2nc3ccccc3s2)c1 -12.3%
COc1ccc(NS(=O)(=O)c2cc(NC(=O)/C=C/c3cc(OC)c(OC)c(OC)c3)ccc2N2CCCCC2)cc1 -4.66%
COc1ccc(Cc2nc3ccc(C(=O)NCc4ccccc4C)cc3o2)cc1 0.109%
COc1ccc(C(=O)NCC(c2ccc(N(C)C)cc2)N2CCc3ccccc32)c(OC)c1 (stereo not drawn) -12.9%
COc1ccc(C)cc1Nc1nc(C)nc2c1oc1ccccc12 -23.2%
Cc1ccccc1NC(=O)c1ccccc1NS(=O)(=O)c1cccc2cccnc12 -10.2%
Cc1ccc2nc(/C(C#N)=C/c3ccc(-c4ccc(C(=O)OC(C)C)cc4)o3)[nH]c2c1 -14.2%
Cc1ccc(Cl)cc1N(C)C(=O)Cn1nc(Cc2cccnc2)c2ccccc2c1=O -25.1%
O=S(=O)(NCc1ccccn1)c1ccc(F)cc1 -2.51%
CCCCc1nc2ccccc2c(=O)n1NC(=O)c1c(O)c2cccc3c2n(c1=O)CC3 23.1%
CCC(CC)c1nnc(NC(=O)C2=COCCO2)s1 4.03%
COc1ccc(-c2nc(SCC(=O)N3CCCC3)n[nH]2)cc1 4.84%
Cc1ccc2nc(COc3cccc(NC(=O)c4ccccc4Cl)c3)cc(=O)n2c1 6.72%
CC(=O)c1cccc(NC(=O)c2nc(-c3ccccc3)n(-c3cccc(C)c3)n2)c1 -9.48%
CCOC(=O)c1ccc(NC(=O)Cn2c(=O)n(-c3ccc(C)cc3)c(=O)c3c2cnn3C)cc1 -1.23%
COc1ccc(Cn2c(=O)n(-c3ccccc3C)c(=O)c3c4c(sc32)CN(C(C)=O)CC4)cc1 -6.59%
CCSc1nnc(NC(=O)c2cc(=O)c3cc(C)c(C)cc3o2)s1 -3.2%
CN1CCN(CC(=O)Nc2cccc([N+](=O)[O-])c2)CC1 6.3%
COC(=O)c1scc(-c2ccccc2)c1S(=O)(=O)Nc1ccccc1 4.54%
O=C(CCS(=O)(=O)c1ccccc1)N(Cc1cccnc1)c1nc2c(F)cccc2s1 -1.19%
Cc1ccc(C)c(N2CCN(C(=O)CN3C(=O)COc4ccc(S(=O)(=O)N5CCCCCC5)cc43)CC2)c1 -8.46%
CC(C)Cn1c(-c2ccc(S(=O)(=O)N3CCOCC3)cc2)csc1=Nc1cc(Cl)ccc1Cl -37.6%
O=C(Cc1ccc([N+](=O)[O-])cc1)N/N=C/c1ccco1 1.38%
Cc1ccc(Cl)cc1-n1ncc2c(N3CCC(C(N)=O)CC3)ncnc21 -1.64%
Cc1cc(C)nc(N/N=C/c2ccc([N+](=O)[O-])o2)n1 -25.2%
COc1cccc(NC(=O)c2ccc3nc(CCc4ccccc4)oc3c2)c1 0.792%
COc1ccc(CC(=O)N/N=C/c2cc([N+](=O)[O-])cc(Br)c2O)cc1 -17.4%
Cc1ccc2oc3c(c(=O)c2c1)C(c1ccc(O)cc1)N(Cc1ccc2c(c1)OCO2)C3=O (stereo not drawn) -0.588%
C/C(CC(=O)Nc1ccc(N(C)C)cc1)=N\NC(=O)c1ccccc1F -37.1%
COc1ccc(CNC(=O)/C(C#N)=C/c2cccc(OC)c2OC)cc1 17.4%
Cc1ccc(-c2ccc(CCC(=O)O)n2-c2ccc(C(N)=O)cc2)cc1 -20.2%
COCCCn1c(SCC(=O)Nc2ccccc2)nnc1-c1ccncc1 2.13%
COc1ccccc1CN1CCCC(N2CCN(c3ccc(F)cc3)CC2)C1 (stereo not drawn) -2.71%
CCN(CCCNC(=O)Cn1ncc2c3ccccc3n(C)c2c1=O)Cc1ccccc1 -2.02%
Cc1nn(C(C)C(=O)NCCC2=CCCCC2)c(=O)c2nn(-c3ccccc3)c(C)c12 (stereo not drawn) -18.5%
COCCNC(=O)/C(C#N)=C/c1cccc(OCc2ccccc2)c1 1.99%
CCOC(=O)c1cc2c(=O)n3ccccc3nc2n(CC2CCCO2)c1=NC(=O)c1ccccc1F (stereo not drawn) 3.27%
COc1cc(NS(=O)(=O)c2ccc3c(c2)OCC(C(=O)N2CCCC2)O3)cc(OC)c1 (stereo not drawn) -12.5%
Cc1cc(N2C(=O)C(O)=C(C(=O)c3ccc(C)o3)C2c2ccc(OCc3ccccc3)cc2)no1 (stereo not drawn) -26.4%
CC(C)c1ccc(Cn2c(COc3ccccc3)nc3ccccc32)cc1 50.3%
N/C(=N\OC(=O)Cc1ccccc1[N+](=O)[O-])c1ccc(Br)cc1 -23.2%
Cc1ccccc1CNC(=O)CCCn1nc(C)c2sc3ccccc3c2c1=O -3.88%
CCn1c2ccccc2c2cc(NC(=O)COc3ccc(C)cc3C)ccc21 2.19%
COC(=O)c1ccccc1NC(=O)Cn1c(=O)cc(C)c2c(C)nn(-c3cccc(Cl)c3C)c21 -12.2%
COc1ccc(Nc2ncc(C(=O)Nc3cc(C)ccc3OC)c3ccccc23)cc1 -2.1%
Cn1c(C(=O)N2CCCC(C(=O)NCc3ccccc3)C2)cc2sccc21 (stereo not drawn) -26%
O=C(Nc1ccc(-c2nc3cc(NC(=O)c4ccccc4Cl)ccc3o2)cc1)c1ccccc1Cl 10.3%
COc1ccccc1CNc1nccn(-c2ccc(F)cc2)c1=O -18.1%
